Only some compounds are listed: those with a hit (about 2.9% of all), similar ones and a draw of the others.
PAFAH1B2 inh: blocks human PAF acetylhydrolase 1b catalytic subunit 2; P68402; recombinant PAFAH1B2, FP-rhodamine activity probe, fluorescence polarization; inhibition, % at 3.39 µM; actives 1.2% (n = 340,000); AID 492953;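 active = inhibition above the mean of all tested compounds plus 3 SD, cut at about 24% in these data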;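 note: 0% = enzyme with DMSO and 100% = wells lacking PAFAH1B2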
Target sequence (P68402 whole entry, looked up): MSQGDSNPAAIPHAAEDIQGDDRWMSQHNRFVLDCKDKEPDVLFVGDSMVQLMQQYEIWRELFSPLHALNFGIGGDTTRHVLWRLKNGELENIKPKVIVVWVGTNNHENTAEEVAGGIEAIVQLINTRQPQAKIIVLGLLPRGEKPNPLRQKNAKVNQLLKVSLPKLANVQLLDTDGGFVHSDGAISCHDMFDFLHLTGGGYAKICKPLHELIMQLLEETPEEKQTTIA
pPAFAH inh: pPAFAH (human) enzyme inhibition; AID 463082; inhibition, % at 3.39 µM; recombinant pPAFAH, FP-rhodamine probe fluorescence polarization; actives 1.5% (n = 330,000); Q13093;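 active = inhibition above the mean inhibition across the screen plus 3 SD, cut at about 25% in these data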;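 note: inhibitors block binding of the rhodamine activity-based probe so polarization drops; 0% = enzyme with DMSO and 100% = wells lacking pPAFAH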
EBNA-1 inh: blocks EBNA-1 binding to DNA; inhibition, % at 14.8 µM; AID 1950; EBNA-1 DNA binding, fluorescence polarization; actives 0.34% (n = 300,000); in the data active = inhibition above about 28%
ZTA DNA inh: ZTA (EBV) inhibition in EBNA-1 counter-screen; P03206; ZTA-DNA binding, fluorescence polarization; inhibition, % at 11 µM; actives 0.15% (n = 320,000); in the data active = inhibition above about 33%
PAFAH2 inh: PAFAH2 (human) inhibition. recombinant PAFAH2, FP-rhodamine activity probe, fluorescence polarization. inhibition, % at 3.39 µM. actives 0.99% (n = 340,000). AID 492956;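 active = inhibition above the mean over all tested compounds plus 3 SD, cut at about 30% in these data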;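 note: inhibitors block probe labeling of enzyme so polarization drops; 0% = enzyme with DMSO and 100% = wells lacking PAFAH2 protein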
PAFAH1B3 FP inh: PAFAH1B3 (human) inhibition; actives 0.28% (n = 340,000); recombinant PAFAH1B3, FP-rhodamine probe, fluorescence polarization; Q15102; AID 492972; inhibition, % at 3.39 µM;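 active = inhibition above the screen-wide average of all tested compounds plus 3 SD, cut at about 25% in these data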;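 note: 0% = enzyme with DMSO only and 100% = wells lacking PAFAH1B3 protein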
Target sequence (Q15102 whole entry, looked up): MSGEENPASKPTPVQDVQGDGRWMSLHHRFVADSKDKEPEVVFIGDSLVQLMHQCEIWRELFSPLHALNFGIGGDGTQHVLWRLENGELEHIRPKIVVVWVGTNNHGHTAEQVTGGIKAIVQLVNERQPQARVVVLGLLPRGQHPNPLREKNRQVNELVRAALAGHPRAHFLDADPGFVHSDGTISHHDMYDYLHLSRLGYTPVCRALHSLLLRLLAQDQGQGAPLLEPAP
Numbers without * were called inactive; . = not tested or not shown.

SMILES	PAFAH1B2 inh	pPAFAH inh	EBNA-1 inh	ZTA DNA inh	PAFAH2 inh	PAFAH1B3 FP inh
CCOc1cc(C(=O)OCc2ccc(OC)cc2)ccc1OCC(=O)N1CCOCC1	-4	9	.	7	13	-3
O=C(CSc1nnc(-c2cccs2)n1-c1ccccc1)NCc1ccc2c(c1)OCO2	9	4	-1	-7	5	-6
CC(C)N(Cc1ccccc1)C(=O)CN1C(=O)NC(Cc2ccccc2)(c2ccccc2)C1=O (configuration not stated)	26*	5	5	0	-8	7
O=C(CCS(=O)(=O)c1ccc2c(c1)NC(=O)CS2)NCCc1ccc(Cl)cc1	26*	5	1	-8	1	6
CCc1ccc(Nc2n[n+](-c3ccccc3)c(-c3ccc(N(CC)CC)cc3)s2)cc1	3	30*	-6	-10	10	5
CCOC(=O)NC(=O)CSc1ccc(S(=O)(=O)N2CCCCC2)cn1	8	5	.	.	-5	4
Nc1c(C(=O)NC2CCCC2)c2nc3ccccc3nc2n1N	3	25*	1	4	-1	0
Cc1ccc(NS(=O)(=O)c2ccc(NC(=O)CSc3ccc(Cl)cc3)cc2)c(C)c1	18	33*	12	15	-7	9
Oc1ccc(/C=N/Nc2ncnc3c2ncn3Cc2ccccc2)cc1O	3	30*	5	14	15	-1
CCCCN(Cc1ccccc1)C(=O)C1CCC(=O)N(CCc2ccccn2)C1 (configuration not stated)	1	1	8	13	-4	0
COc1ccc([C@@H]2CC=C(C(=O)O)[C@H](c3ccc(F)cc3)N2S(=O)(=O)c2ccccc2C)cc1	25*	3	13	7	1	1
Cc1ccc2nnnc(-c3ccccc3)c2c1	-3	10	38*	35*	-5	5
CSc1ccc(S(=O)(=O)NCc2ccc(Cl)cc2Cl)cc1	29*	-1	-12	-6	1	4
C(=N\n1cnnc1)/c1cccc(OCCOc2ccccc2)c1	28*	1	2	-18	4	3
CCOC(=O)C1=C(O)/C(=C\c2ccc(CNS(=O)(=O)c3ccc(Br)cc3)o2)N=C1C	8	28*	2	13	-3	10
CCCCn1c(NC(=O)c2ccccc2)c(C#N)c2nc3ccccc3nc21	44*	.	.	.	55*	59*
CCC(=O)Nc1cccc(-c2nnc(-c3ccccc3)o2)c1	2	4	4	6	2	5
Cc1cccc2cc(/C=N/Nc3ccc(C(=O)O)cc3)c(Cl)nc12	11	28*	8	6	26	15
Cc1ccc(/C(O)=C2\C(=O)C(=O)N(C)C2c2ccc([N+](=O)[O-])cc2)cc1 (configuration not stated)	4	1	2	-4	-4	0
CCOC(=O)Cc1csc(NS(=O)(=O)c2ccc([N+](=O)[O-])cc2)n1	1	1	1	10	4	11
CC(C)Oc1ccccc1/C=N/n1nnnc1N	2	1	-3	-4	4	2
O=C(CCNC(=O)c1ccccc1Cl)Nc1nnc(C2CC2)s1	-1	-1	-9	-3	-1	9
O=C(OCc1nnc(-c2ccccc2)o1)c1ccc([N+](=O)[O-])s1	24	14	.	0	31*	31*
N#Cc1nc(-c2ccc(Cl)cc2)oc1NCC1CCCO1 (configuration not stated)	2	9	1	-2	-1	1
CC1CCN(S(=O)(=O)c2ccc(NC(=O)CN3CCCCCC3)cc2)CC1	30*	8	-6	-5	-3	2
SMILES	PAFAH1B2 inh	pPAFAH inh	EBNA-1 inh	ZTA DNA inh	PAFAH2 inh	PAFAH1B3 FP inh
O=C(CSc1ccc(Cl)cc1)NCc1ccncc1	29*	5	-3	3	-6	4
CN(C(=O)Cc1c(C(=O)O)n(C)c2ccccc12)c1ccc(Cl)cc1	50*	2	-15	-3	4	-4
Cc1cc(C(=O)O)c(C)n1-c1ccccc1	5	3	20	14	0	9
O=C(c1ccc(NC2=NC3CS(=O)(=O)CC3S2)cc1)N(CCO)Cc1ccccc1 (configuration not stated)	2	-1	1	-12	2	11
N#Cc1c(Cl)nsc1NN	9	16	-15	-5	9	12
CCNC(=S)NNC(=O)c1cc(-c2ccc(OCC)cc2)nc2ccccc12	4	27*	14	9	-3	1
CC(=O)Nc1cccc(CP(=O)(c2ccccc2)c2ccccc2)c1	1	3	7	3	-2	4
CC(O)(CS(=O)(=O)Cc1cccc(C(F)(F)F)c1)C(=O)Nc1cccc(C(F)(F)F)c1 (configuration not stated)	38*	2	4	11	-7	-3
Cc1ccc(Nc2nc(-c3c(C)nc4ccccn34)cs2)cc1	6	28*	6	16	7	9
O=C(CCC(=O)NCCCc1ccccc1)NCCCc1ccccc1	9	10	5	6	6	0
Cc1ccccc1NC1=C/C(=N\S(=O)(=O)c2ccc(C(=O)O)cc2)c2ccccc2C1=O	34*	22	-9	57*	67*	65*
COc1ccc(N(CC(=O)NCCSCc2ccc(Cl)cc2)S(C)(=O)=O)cc1Cl	15	9	6	9	2	8
CNc1nc(-c2ccccc2)nc(-c2ccc(OC)cc2)c1C#N	2	-1	-13	-1	-3	2
Cc1c(-c2nnc(SCC(=O)O)n2-c2ccccc2Br)nnn1-c1ccccc1	1	0	2	9	-1	-6
Fc1cccc(F)c1/C=C/c1ccc2ccccc2n1	-3	4	-6	2	-9	3
CCCc1cc(=O)[nH]c(Nc2ccc(N3CCCCC3)cc2)n1	4	8	10	-8	7	8
COCc1n[nH]c(=S)n1-c1ccccc1	-8	-2	-3	7	-1	1
N#CCSc1n[nH]c2nc3c(c(=O)n12)C1(CCCCC1)Cc1ccccc1-3	91*	22	2	12	38*	6
Cc1ccc(S(=O)(=O)N2[C@@H](c3cccc(C)c3)C(C(=O)O)=C[C@H]2C(C)(C)C)cc1	31*	1	.	.	5	0
CC(C)CCNC(=S)Nc1ccc([N+](=O)[O-])cc1	5	1	4	15	1	3
CC(C)(C)OC(=O)N1CCC(NC(=O)c2nc[nH]c2C(=O)NCC(=O)OCc2ccccc2)CC1	-4	33*	5	3	-3	0
NS(=O)(=O)c1cccc(NC(=O)COC(=O)CCSc2ccccc2)c1	15	25*	-25	-7	-5	-1
COc1ccc(OC)c(C2CC(=O)N3CN(c4ccccc4)CSC3=C2C#N)c1 (configuration not stated)	0	-2	6	-12	4	2
